# PubChem BioAssay (Tox21)
# Where “and” joins values, the source holds several entries; their conditions need not be identical. Equal entries are not always repeated. Inconclusive results are not listed. Entries that show only a call come without a potency. Calls of active or inactive are those of the source. Calls follow the shape of the dose curve; as a rule, active = well fitted curve in the direction sought with a large enough effect in the repeat runs; inconclusive = weak or mixed curves; inactive = no such curve, though single readings can be large; an effect the other way counts as inactive or inconclusive.
# Biological target: Aromatase (Homo sapiens) (UniProt P11511)
# Test: qHTS assay to identify aromatase inhibitors (AID 743083); also: nearly all actives have a fitted effect of over 55% in size; also: potency is read from the fitted curve at half-maximal effect
# Conditions: MCF-7 aro ERE, testosterone-driven ERE luciferase, 24 h; series mostly up to 70.3 µM
# Chain of Aromatase (Homo sapiens) (P11511 whole entry, looked up): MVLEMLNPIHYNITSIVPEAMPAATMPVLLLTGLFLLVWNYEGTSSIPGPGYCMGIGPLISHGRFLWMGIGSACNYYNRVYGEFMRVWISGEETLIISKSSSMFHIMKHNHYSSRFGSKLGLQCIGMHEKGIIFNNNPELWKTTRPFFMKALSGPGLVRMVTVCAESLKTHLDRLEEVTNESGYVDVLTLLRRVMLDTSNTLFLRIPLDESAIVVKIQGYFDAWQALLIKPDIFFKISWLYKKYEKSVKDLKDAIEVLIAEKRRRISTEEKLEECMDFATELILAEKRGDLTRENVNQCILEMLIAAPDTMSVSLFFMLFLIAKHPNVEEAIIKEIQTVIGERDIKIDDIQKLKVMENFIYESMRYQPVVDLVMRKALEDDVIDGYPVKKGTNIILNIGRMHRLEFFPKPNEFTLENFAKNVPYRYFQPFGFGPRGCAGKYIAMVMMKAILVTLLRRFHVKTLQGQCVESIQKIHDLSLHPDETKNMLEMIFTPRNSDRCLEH
row,SMILES,Potency
1,COc1nn(CSP(=S)(OC)OC)c(=O)s1,61.1 µM (active)
2,CCOP(=S)(OCC)Oc1nc(Cl)c(Cl)cc1Cl,inactive
3,NC(=O)C(Cl)(Cl)Cl,inactive
4,COP(=S)(OC)Oc1cc(Cl)c(I)cc1Cl,inactive
5,CCCN(CCC)c1c([N+](=O)[O-])cc(S(C)(=O)=O)cc1[N+](=O)[O-],inactive

# Tested on: not listed separately
# Test: qHTS assay to identify aromatase inhibitors - cell viability counter screen (AID 743084);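 also: cells stimulated with testosterone during compound exposure; nearly all actives have a fitted effect of over 55% in size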; also: potency is read from the fitted curve at half-maximal effect
# Conditions: MCF-7 aro ERE viability, CellTiter-Fluor, 24 h; series mostly up to 70.3 µM
row,SMILES,Potency
1,CC1(C)CCC(Cc2ccc(Cl)cc2)C1(O)Cn1cncn1 (configuration not stated),inactive
2,CCOP(=O)(OCC)SCCSCC,inactive
3,CCCCCCCCCCOC(=O)c1ccccc1C(=O)OCCCCCCCCCC,inactive
4,CCC(COC(=O)c1cc(OC)c(OC)c(OC)c1)(c1ccccc1)N(C)C (configuration not stated),inactive
5,Cc1cc(=O)[nH]o1,inactive
6,C=CC(C)=O,inactive
7,O=C1C(=O)c2cccc3cccc1c23,inactive
8,CCOP(=O)(OCC)O/C(=C/Cl)c1ccc(Cl)cc1Cl,inactive
9,BrCCCCBr,inactive
10,S=C=NCc1ccccc1,inactive
11,C=CC(=O)OC(C)(C)C,inactive
12,CC(O)(CS(=O)(=O)c1ccc(F)cc1)C(=O)Nc1ccc(C#N)c(C(F)(F)F)c1 (configuration not stated),inactive
13,COc1c(C(C)(C)C)cc([N+](=O)[O-])c(C)c1[N+](=O)[O-],inactive
14,Clc1ccc(C2(Cn3cncn3)CC(Br)CO2)c(Cl)c1 (configuration not stated),inactive
15,O=C(NCc1cccnc1)Nc1ccc([N+](=O)[O-])cc1,inactive
16,CCOP(=S)(Oc1ccc([N+](=O)[O-])cc1)c1ccccc1 (configuration not stated),inactive

row,SMILES,Potency
1,Cc1c(F)c(F)c(COC(=O)C2C(/C=C(\Cl)C(F)(F)F)C2(C)C)c(F)c1F (configuration not stated),inactive
2,O=C(CBr)OCc1ccccc1,inactive
3,O=C(OC1CCCCC1)c1ccccc1C(=O)OC1CCCCC1,inactive
4,COP(=O)(OC)O/C(=C/Cl)c1cc(Cl)c(Cl)cc1Cl,inactive
5,N#Cc1ccc(Cl)cc1,inactive
6,ClCCCCBr,inactive
7,CCOP(=S)(OCC)Oc1cc(Cl)c(Br)cc1Cl,inactive
8,O=C(O)CC(Cl)C(=O)O (configuration not stated),inactive
9,C(=NC1CCCCC1)=NC1CCCCC1,inactive
10,COc1nn(CSP(=S)(OC)OC)c(=O)s1,68.6 µM (active)
11,CCOP(=S)(OCC)Oc1nc(Cl)c(Cl)cc1Cl,inactive
12,NC(=O)C(Cl)(Cl)Cl,inactive
13,COP(=S)(OC)Oc1cc(Cl)c(I)cc1Cl,inactive
14,COP(=S)(Oc1cc(Cl)c(Br)cc1Cl)c1ccccc1 (configuration not stated),inactive
15,CCCN(CCC)c1c([N+](=O)[O-])cc(S(C)(=O)=O)cc1[N+](=O)[O-],inactive

# Biological target: Aryl hydrocarbon receptor (Homo sapiens) (UniProt P35869)
# Test: qHTS assay to identify small molecule that activate the aryl hydrocarbon receptor (AhR) signaling pathway (AID 743085); also: nearly all actives have a fitted effect of over 15% in size; also: potency is read from the fitted curve at half-maximal effect
# Conditions: HepG2 AhR-luc (HG2L7.5c1), luciferase, 24 h; series mostly up to 70.3 µM
# Method in brief: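 Luminescence (ONE-Glo) from a dioxin-responsive-element luciferase reporter in HG2L7.5c1 HepG2 cells after 24 hr compound exposure at 37C; viability measured by CellTiter-Fluor fluorescence beforehand.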
# Chain of Aryl hydrocarbon receptor (Homo sapiens) (P35869 whole entry, looked up): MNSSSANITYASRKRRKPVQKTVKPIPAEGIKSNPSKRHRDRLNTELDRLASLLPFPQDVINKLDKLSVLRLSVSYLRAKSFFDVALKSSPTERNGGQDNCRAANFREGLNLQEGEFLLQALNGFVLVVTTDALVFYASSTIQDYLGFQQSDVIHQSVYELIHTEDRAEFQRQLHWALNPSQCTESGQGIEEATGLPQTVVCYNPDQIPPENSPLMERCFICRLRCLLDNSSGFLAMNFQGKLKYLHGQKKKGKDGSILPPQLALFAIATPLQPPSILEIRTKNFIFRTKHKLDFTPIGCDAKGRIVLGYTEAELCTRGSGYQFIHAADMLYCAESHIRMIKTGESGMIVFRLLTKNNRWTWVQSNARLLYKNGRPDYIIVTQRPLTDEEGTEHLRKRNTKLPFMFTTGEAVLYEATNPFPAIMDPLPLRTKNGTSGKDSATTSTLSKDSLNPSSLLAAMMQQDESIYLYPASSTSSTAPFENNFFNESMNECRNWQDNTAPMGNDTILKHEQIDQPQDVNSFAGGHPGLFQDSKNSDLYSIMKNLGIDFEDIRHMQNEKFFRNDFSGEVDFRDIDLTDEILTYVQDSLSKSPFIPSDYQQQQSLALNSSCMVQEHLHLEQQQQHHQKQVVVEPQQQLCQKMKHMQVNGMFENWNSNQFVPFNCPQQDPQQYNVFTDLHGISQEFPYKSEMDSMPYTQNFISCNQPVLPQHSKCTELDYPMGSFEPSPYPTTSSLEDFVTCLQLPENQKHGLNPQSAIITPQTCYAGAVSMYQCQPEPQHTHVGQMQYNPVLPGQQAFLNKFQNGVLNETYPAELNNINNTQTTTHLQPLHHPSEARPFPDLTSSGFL
row,SMILES,Potency
1,CC1(C)CCC(Cc2ccc(Cl)cc2)C1(O)Cn1cncn1 (configuration not stated),inactive
2,CCCCCCCCCCOC(=O)c1ccccc1C(=O)OCCCCCCCCCC,inactive
3,Cc1cc(=O)[nH]o1,inactive
4,C=CC(C)=O,inactive
5,Clc1cc(C(Cl)(Cl)Cl)cnc1Cl,inactive
6,BrCCCCBr,inactive
7,S=C=NCc1ccccc1,inactive
8,C=CC(=O)OC(C)(C)C,inactive
9,CC(O)(CS(=O)(=O)c1ccc(F)cc1)C(=O)Nc1ccc(C#N)c(C(F)(F)F)c1 (configuration not stated),inactive
10,Cl/C=C\C[N+]12CN3CN(CN(C3)C1)C2,inactive
11,Cc1c(F)c(F)c(COC(=O)C2C(/C=C(\Cl)C(F)(F)F)C2(C)C)c(F)c1F (configuration not stated),inactive
12,O=C(CBr)OCc1ccccc1,inactive
13,O=C(OC1CCCCC1)c1ccccc1C(=O)OC1CCCCC1,inactive
14,COP(=O)(OC)O/C(=C/Cl)c1cc(Cl)c(Cl)cc1Cl,inactive
15,N#Cc1ccc(Cl)cc1,inactive
16,ClCCCCBr,inactive
17,CCOP(=S)(OCC)Oc1cc(Cl)c(Br)cc1Cl,9.69 µM (active)
18,C(=NC1CCCCC1)=NC1CCCCC1,inactive
19,CCOP(=S)(OCC)Oc1nc(Cl)c(Cl)cc1Cl,27.4 µM (active) and 10.9 µM (active)
20,NC(=O)C(Cl)(Cl)Cl,inactive
21,COP(=S)(OC)Oc1cc(Cl)c(I)cc1Cl,24.3 µM (active)
22,CCCN(CCC)c1c([N+](=O)[O-])cc(S(C)(=O)=O)cc1[N+](=O)[O-],inactive

# Tested on: not listed separately
# Test: qHTS assay to identify small molecule that activate the aryl hydrocarbon receptor (AhR) signaling pathway - cell viability counter screen (AID 743086);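 also: HepG2 liver cells carrying the AhR DRE luciferase reporter; nearly all actives have a fitted effect of over 45% in size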
# Conditions: HepG2-AhR-luc viability, CellTiter-Fluor, 24 h; series mostly up to 70.3 µM
# Method in brief: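 HepG2-AhR-luc (HG2L7.5c1) cells, 4000/well, were preincubated 5 h at 37C, exposed to compound in qHTS format for 24 hr at 37C, then given CellTiter-Fluor for 30 min; viability was read as fluorescence in the reporter wells.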
row,SMILES,Potency
1,CC1(C)CCC(Cc2ccc(Cl)cc2)C1(O)Cn1cncn1 (configuration not stated),inactive
2,CCOP(=O)(OCC)SCCSCC,inactive
3,CCCCCCCCCCOC(=O)c1ccccc1C(=O)OCCCCCCCCCC,inactive
4,CCC(COC(=O)c1cc(OC)c(OC)c(OC)c1)(c1ccccc1)N(C)C (configuration not stated),inactive
5,Cc1cc(=O)[nH]o1,inactive
6,C=CC(C)=O,inactive
7,O=C1C(=O)c2cccc3cccc1c23,inactive
8,Clc1cc(C(Cl)(Cl)Cl)cnc1Cl,inactive
9,CCOP(=O)(OCC)O/C(=C/Cl)c1ccc(Cl)cc1Cl,inactive
10,BrCCCCBr,inactive
11,S=C=NCc1ccccc1,inactive
12,C=CC(=O)OC(C)(C)C,inactive
13,CC(O)(CS(=O)(=O)c1ccc(F)cc1)C(=O)Nc1ccc(C#N)c(C(F)(F)F)c1 (configuration not stated),inactive
14,COc1c(C(C)(C)C)cc([N+](=O)[O-])c(C)c1[N+](=O)[O-],inactive
15,O=C(NCc1cccnc1)Nc1ccc([N+](=O)[O-])cc1,inactive
16,CCn1cc[n+](C)c1,inactive
17,CCOP(=S)(Oc1ccc([N+](=O)[O-])cc1)c1ccccc1 (configuration not stated),inactive

row,SMILES,Potency
1,Cl/C=C\C[N+]12CN3CN(CN(C3)C1)C2,inactive
2,Cc1c(F)c(F)c(COC(=O)C2C(/C=C(\Cl)C(F)(F)F)C2(C)C)c(F)c1F (configuration not stated),inactive
3,O=C(CBr)OCc1ccccc1,inactive
4,O=C(OC1CCCCC1)c1ccccc1C(=O)OC1CCCCC1,inactive
5,COP(=O)(OC)O/C(=C/Cl)c1cc(Cl)c(Cl)cc1Cl,inactive
6,N#Cc1ccc(Cl)cc1,inactive
7,ClCCCCBr,inactive
8,CCOP(=S)(OCC)Oc1cc(Cl)c(Br)cc1Cl,inactive
9,O=C(O)C(F)(F)C(F)(F)C(F)(F)C(F)(F)C(F)(F)C(F)(F)C(F)(F)C(F)(F)C(F)(F)F,inactive
10,O=C(O)CC(Cl)C(=O)O (configuration not stated),inactive
11,C(=NC1CCCCC1)=NC1CCCCC1,inactive
12,COc1nn(CSP(=S)(OC)OC)c(=O)s1,inactive
13,CCOP(=S)(OCC)Oc1nc(Cl)c(Cl)cc1Cl,inactive
14,NC(=O)C(Cl)(Cl)Cl,inactive
15,COP(=S)(OC)Oc1cc(Cl)c(I)cc1Cl,inactive
16,COP(=S)(Oc1cc(Cl)c(Br)cc1Cl)c1ccccc1 (configuration not stated),inactive
17,CCCN(CCC)c1c([N+](=O)[O-])cc(S(C)(=O)=O)cc1[N+](=O)[O-],inactive
